# Data reported in PubChem BioAssay (Tox21).
# Results filed as inconclusive are left out. Entries that show only a call come without a potency. The source made the active and inactive calls. Unless noted, calls follow the shape of the dose curve; as a rule, active = well fitted cell-killing curve with a large enough effect in the repeat runs; inconclusive = weak or mixed curves, or effect the other way; inactive = no such curve, though single readings can be large or run the other way.
# Assay: qHTS assay to identify small molecule antagonists of the peroxisome proliferator-activated receptor gamma (PPARg) signaling pathway - cell viability counter screen (AID 743194); also: nearly all actives have a fitted effect of over 55% in size
# Settings: PPARg-bla HEK293H viability, CellTiter-Glo luminescence, 17 h; series mostly up to 62.6 µM
# Outline: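 PPARg-UAS-bla HEK293H cells were plated, rested 5 h at 37 C, then treated with compounds plus rosiglitazone (50 nM final) for 17 h at 37 C; viability was then read by CellTiter-Glo luminescence after 30 min at room temperature.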
row,Structure (SMILES),outcome
1,COC(=O)c1ccccc1N,inactive
2,Cc1ccc(N)cc1N,inactive
3,Cc1cc(Cl)ccc1O,inactive
4,O=c1n(Cl)c(=O)n(Cl)c(=O)n1Cl,inactive
5,OC(O)C(Cl)(Cl)Cl,inactive
6,O=NN1CCCC1,inactive
7,CCCCCOC(=O)c1ccccc1C(=O)OCCCCC,inactive
8,O=[N+]([O-])c1ccccc1,inactive
9,CCOP(=S)(OCC)SCCSCC,inactive
10,C#CCN(C)[C@H](C)Cc1ccccc1,inactive
11,O=[N+]([O-])c1ccc([As](=O)(O)O)cc1,inactive
12,C1CN2CCN1CC2,inactive
13,NCCc1ccc(O)cc1,inactive
14,CC(C)NC(=O)N1CC(=O)N(c2cc(Cl)cc(Cl)c2)C1=O,inactive
15,Cc1ccc([N+](=O)[O-])cc1C,inactive
16,CCCN(CCC)c1c([N+](=O)[O-])cc(C(F)(F)F)cc1[N+](=O)[O-],inactive
17,CCCN(CCC)N=O,inactive
18,Clc1cccc(Cl)c1Cl,inactive

row,Structure (SMILES),outcome
1,CCN(CC)CCO,inactive
2,CN(C)N=O,inactive
3,Nc1ccccc1C(=O)O,inactive
4,ClCCBr,inactive
5,BrCCBr,inactive
6,COC(=O)NS(=O)(=O)c1ccc(N)cc1,inactive
7,CC(Br)C(=O)O (configuration not stated),inactive
8,CCN(CC)c1ccccc1,inactive
9,CCOP(=S)(OCC)Oc1cnc2ccccc2n1,inactive
10,CN(C)CCO,inactive
11,O=C1CCCN1,inactive
12,CCC12COCN1COC2,inactive
13,CCNc1nc(NC(C)C)nc(SC)n1,inactive
14,O=Cc1cccc(Oc2ccccc2)c1,inactive
15,CC1C=[C-]C=C1.[C-]#[O+].[C-]#[O+].[C-]#[O+].[Mn],inactive
16,Cc1[nH]c(=O)n(C(C)(C)C)c(=O)c1Cl,inactive
17,CCCCN(CC)C(=O)SCCC,inactive
18,CC(C)(C)OOC(=O)c1ccccc1,inactive

# Assay: qHTS assay for small molecule agonists of the antioxidant response element (ARE) signaling pathway (AID 743202; active = well fitted activation curve with a large enough effect in the signal ratio in the repeat runs, not every such curve was filed as active; the % refers to the signal ratio; also: potency is read from the fitted curve at half-maximal effect)
# Settings: HepG2 ARE-bla reporter, beta-lactamase FRET, 16 h; series mostly up to 73.3 µM
# Outline: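 Read-out: LiveBLAzer B/G FRET substrate fluorescence after 2 h at room temperature, following 16 h compound treatment at 37 C of HepG2 cells carrying an ARE-driven beta-lactamase reporter.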
row,Structure (SMILES),Potency
1,COC(=O)c1ccccc1N,inactive
2,Cc1ccc(N)cc1N,inactive
3,Cc1cc(Cl)ccc1O,inactive
4,O=c1n(Cl)c(=O)n(Cl)c(=O)n1Cl,inactive
5,OC(O)C(Cl)(Cl)Cl,inactive
6,O=NN1CCCC1,inactive
7,CCCCCOC(=O)c1ccccc1C(=O)OCCCCC,inactive
8,O=[N+]([O-])c1ccccc1,inactive
9,CCOP(=S)(OCC)SCCSCC,inactive
10,C#CCN(C)[C@H](C)Cc1ccccc1,inactive
11,O=[N+]([O-])c1ccc([As](=O)(O)O)cc1,54.5 µM (active)
12,C1CN2CCN1CC2,inactive
13,NCCc1ccc(O)cc1,inactive
14,CC(C)NC(=O)N1CC(=O)N(c2cc(Cl)cc(Cl)c2)C1=O,inactive
15,Cc1ccc([N+](=O)[O-])cc1C,inactive
16,CCCN(CCC)c1c([N+](=O)[O-])cc(C(F)(F)F)cc1[N+](=O)[O-],inactive
17,CCCN(CCC)N=O,inactive
18,Clc1cccc(Cl)c1Cl,inactive

row,Structure (SMILES),Potency
1,CCN(CC)CCO,inactive
2,CN(C)N=O,inactive
3,Nc1ccccc1C(=O)O,inactive
4,ClCCBr,inactive
5,BrCCBr,inactive
6,COC(=O)NS(=O)(=O)c1ccc(N)cc1,inactive
7,CC(Br)C(=O)O (configuration not stated),inactive
8,CCN(CC)c1ccccc1,inactive
9,CCOP(=S)(OCC)Oc1cnc2ccccc2n1,inactive
10,CN(C)CCO,inactive
11,O=C1CCCN1,inactive
12,CCC12COCN1COC2,inactive
13,CCNc1nc(NC(C)C)nc(SC)n1,inactive
14,O=Cc1cccc(Oc2ccccc2)c1,inactive
15,CC1C=[C-]C=C1.[C-]#[O+].[C-]#[O+].[C-]#[O+].[Mn],inactive
16,Cc1[nH]c(=O)n(C(C)(C)C)c(=O)c1Cl,inactive
17,CCCCN(CC)C(=O)SCCC,inactive
18,CC(C)(C)OOC(=O)c1ccccc1,inactive
